Bioassay records: PubChem, Broad Institute
Sampled rows, rich in hits. Any-hit rate of the full collection: about 4%.
esBAF inh: blocks esBAF chromatin remodeling in mouse ES cells; Bmi1-luciferase knock-in reporter, 24 h; 100% = twice the neutral-well signal; reporter increase, % at 12.5 µM; hit rate 2% among 350,000; AID 602393; in the data active = activation above about 40%; inconclusive = no clear call, values can overlap the other calls;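 note: 0% = median of the plate's neutral control wells and 100% = double that signal; a rise in the Bmi1 reporter signal indicates esBAF inhibition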
C2C12 statin: suppressors of simvastatin-induced myotoxicity in C2C12 myotubes | hit rate 0.78% among 330,000 | rescue of ATP level, % at 7.49 µM | AID 602340 | ATP luminescence, 48 h; scaled: DMSO 0, geranylgeraniol control 100;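 active = mean ATP rescue above about 67%, or every replicate alone reaching that limit, limit read from the data, passing the limit was not always enough; inconclusive = no clear call, values can overlap the other calls; inactive = mean under the limit and some replicate under it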;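 note: myotubes were challenged with 10 µM simvastatin during compound exposure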
EBV LMP1 NFkB: reduces LMP1-driven NF-kappaB luciferase signal | hit rate 0.69% among 350,000 | inhibition, % at 12.5 µM | AID 504558 | LMP1-induced NF-kappaB luciferase reporter cells, luminescence; in the data active = inhibition above about 41%; inconclusive = no clear call, values can overlap the other calls;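 note: 0% = neutral control wells and 100% = reference inhibitor control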
Wnt bcat act: activators of Wnt/beta-catenin signaling. activation, % at 9.35 µM. Wnt/beta-catenin reporter cell assay, activator, plate reader. hit rate 1.2% among 300,000; in the data active = activation above about 30%, passing the limit was not always enough; inconclusive = no clear call, values can overlap the other calls;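 note: 0% = neutral control wells and 100% = positive control wells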
TRPM1 prom inh: MITF TRPM1 promoter inhibition in SK-MEL-5 cells; SK-MEL-5 TRPM1 promoter luciferase, 24 h; inhibition, % at 12.5 µM; hit rate 0.83% among 330,000;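 active = mean inhibition across replicates of 60% or more, whatever share of single replicates reaches that level; inconclusive = some that reach 60%, reason not given; inactive = mean inhibition across replicates below 60%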
MITF TRPM1 HTS: increases MITF-driven TRPM1 promoter luciferase signal; SK-MEL-5 TRPM1-promoter luciferase, 24 h; % of positive control, neutral wells = 0; activation, % at 12.5 µM; hit rate 0.75% among 300,000;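 active = mean activation of at least 80% with every replicate also reaching 80%; inconclusive = mean reaches 80% but some replicate falls short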;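 note: 0% = neutral control wells and 100% = parthenolide positive control wells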
Starred values were filed as active, the others as inactive.

Screening COc1ccc(NC(=O)c2cccs2)cc1 returned EBV LMP1 NFkB -20.2, TRPM1 prom inh -52.4 and MITF TRPM1 HTS 56.5.
For O=c1cccc2n1Cc1cc3ccccc3nc1-2 the results were esBAF inh 53.5*, C2C12 statin 9.6, EBV LMP1 NFkB -33.9, Wnt bcat act 38.7*, TRPM1 prom inh -35.0 and MITF TRPM1 HTS 39.9.
Cc1cc([N+](=O)[O-])ccc1NC(=O)c1csc(C)c1C was read as EBV LMP1 NFkB -44.2, Wnt bcat act 22.2, TRPM1 prom inh -118.9 and MITF TRPM1 HTS 123.8*.
CCCCc1nc2ccccc2c(=O)n1NC(=O)c1c(O)c2ccccc2n(C)c1=O was read as EBV LMP1 NFkB 3.8, Wnt bcat act -0.5, TRPM1 prom inh 13.4 and MITF TRPM1 HTS -13.7.
Screening Cc1csc(NC(=O)c2cn3ccccc3n2)n1 returned EBV LMP1 NFkB 67.6*, Wnt bcat act -0.1, TRPM1 prom inh 54.4 and MITF TRPM1 HTS -55.5.
COc1cccc(Cn2nc(C(=O)O)c3ccccc3c2=O)c1 was read as esBAF inh 5.7, C2C12 statin 10.9, EBV LMP1 NFkB 3.4, Wnt bcat act -1.1, TRPM1 prom inh -4.7 and MITF TRPM1 HTS 3.7.
For Cc1cccn2c(NCc3ccc4c(c3)OCO4)c(-c3ccc(O)cc3)nc12 the results were EBV LMP1 NFkB -9.8, Wnt bcat act -8.4, TRPM1 prom inh 0.3 and MITF TRPM1 HTS -2.8.
For CCOc1ccc(CN2C(=O)c3ccccc3C2=O)cc1C(=O)Nc1nnc(SCC)s1 the results were EBV LMP1 NFkB 9.5, Wnt bcat act -2.4, TRPM1 prom inh -1.9 and MITF TRPM1 HTS -3.1.
Screening Cc1cc(C)c(CC(=O)c2ccccc2)c(C)c1 returned esBAF inh 2.8, C2C12 statin -1.7, EBV LMP1 NFkB -2.1, Wnt bcat act -4.8, TRPM1 prom inh -12.6 and MITF TRPM1 HTS 10.8.
COc1ccc(C(=O)Cn2c(=N)n(C)c3ccccc32)cc1 was read as esBAF inh 87.4*, C2C12 statin 4.6, EBV LMP1 NFkB -37.8, Wnt bcat act 1.4 and TRPM1 prom inh -7.2.
CS(=O)(=O)N1[C@@H]2Cn3c(ccc(-c4ccc(F)cc4)c3=O)[C@H]1[C@@H](C(=O)NCC1CC1)[C@@H]2CO was read as esBAF inh -0.4 and C2C12 statin -2.3.
`CO[C@H](CN(C)Cc1cc(F)ccc1F)[C@@H](C)CN(C(=O)Nc1ccc(F)cc1)[C@H](C)CO` gave esBAF inh 3.7 and C2C12 statin 6.6.
`O=c1c(-c2ccc(O)cc2O)coc2cc(O)cc(O)c12` gave esBAF inh 0.6, C2C12 statin 3.9, EBV LMP1 NFkB 3.5, Wnt bcat act -1.8, TRPM1 prom inh -3.8 and MITF TRPM1 HTS 5.3.
Screening CCOC(=O)c1sc(NC(=O)c2ccc(S(=O)(=O)N(C)C)cc2)cc1C returned esBAF inh -5.8, C2C12 statin -9.1, EBV LMP1 NFkB -20.3, Wnt bcat act -14.1 and TRPM1 prom inh 12.6.
CCOC(=O)c1cncc(NC(=O)c2ccccc2)c1 was read as esBAF inh -4.9, C2C12 statin 95.4*, EBV LMP1 NFkB 1.8, TRPM1 prom inh 2.8 and MITF TRPM1 HTS -1.0.
COc1ccc(CNc2ccc(-c3ccc(OC)cc3)nn2)cc1 was read as esBAF inh 44.7*, C2C12 statin -1.9, EBV LMP1 NFkB -17.0, TRPM1 prom inh -44.3 and MITF TRPM1 HTS 43.8.
`Cc1cc(NC(=O)COc2ccc(C)c(C)c2)no1` gave esBAF inh -1.4, C2C12 statin 1.0, EBV LMP1 NFkB -3.8, Wnt bcat act 7.6, TRPM1 prom inh -95.8 and MITF TRPM1 HTS 90.1*.
For CN(C)/C=N/C(=S)Nc1cc(Cl)cc(Cl)c1 the results were esBAF inh 2.7, C2C12 statin -81.9, EBV LMP1 NFkB 4.9, Wnt bcat act 10.2, TRPM1 prom inh 15.1 and MITF TRPM1 HTS -16.3.
CC1CCN(C(=O)Cn2c3ccccc3c3nc4n(c(=O)c32)CCS4)CC1 was read as esBAF inh 2.2, C2C12 statin -1.2, EBV LMP1 NFkB 2.1, Wnt bcat act -1.8, TRPM1 prom inh -4.9 and MITF TRPM1 HTS 4.9.
Screening Cc1ccc(-c2nn(CC(=O)NCc3cc(-c4nn(C)c(=O)c5ccccc45)ccc3C)c(=O)c3ccccc23)cc1 returned EBV LMP1 NFkB -11.9, Wnt bcat act 1.2, TRPM1 prom inh 82.3* and MITF TRPM1 HTS -82.4.
For CC1=C(C(=O)OC2CCCCCC2)C(c2ccc(C)o2)C2=C(CCCC2=O)N1 (configuration not stated) the results were esBAF inh -4.6, C2C12 statin 3.4, EBV LMP1 NFkB -2.3, Wnt bcat act -3.6, TRPM1 prom inh 8.1 and MITF TRPM1 HTS -7.9.
`Cc1ccc(/C(=N/Nc2ncnc3ccccc23)C(=O)O)cc1` gave esBAF inh 51.5*, C2C12 statin 43.1, EBV LMP1 NFkB -13.0, Wnt bcat act 44.4*, TRPM1 prom inh 9.4 and MITF TRPM1 HTS -4.3.
CC(=O)c1ccc(NC(=O)CN2C(=O)COc3ccc(Cl)cc32)cc1 was read as esBAF inh -3.1, C2C12 statin 1.4, EBV LMP1 NFkB 8.9, Wnt bcat act -3.7, TRPM1 prom inh -5.4 and MITF TRPM1 HTS 6.7.
CCCCCOc1ccc(CN2CCOCC2)cc1Cl was read as esBAF inh 49.8*, EBV LMP1 NFkB -85.2, Wnt bcat act 13.9 and TRPM1 prom inh -52.2.
Cc1cccc(NC(=O)Nc2cccc(C#N)c2)n1 was read as esBAF inh 50.1*, C2C12 statin 0.0, EBV LMP1 NFkB -20.7, Wnt bcat act 8.3, TRPM1 prom inh -41.2 and MITF TRPM1 HTS 44.2.
`CC(=O)N1N=C2c3ccccc3CCC2C1c1ccc(F)cc1` (configuration not stated) gave Wnt bcat act 2.5.
Screening COc1ccc(S(=O)(=O)N2CCC(C)CC2)cc1OC returned esBAF inh -4.4, C2C12 statin -2.7, EBV LMP1 NFkB 5.1, Wnt bcat act -4.2 and TRPM1 prom inh 3.3.
O=C(Nc1ncn[nH]1)c1ccccc1Br was read as EBV LMP1 NFkB 1.5, Wnt bcat act 0.6, TRPM1 prom inh 10.8 and MITF TRPM1 HTS -11.4.
CCN(CC)S(=O)(=O)c1cc(NC(=O)Cn2ncc(Cl)c(Cl)c2=O)ccc1C was read as EBV LMP1 NFkB -59.9, Wnt bcat act -23.4, TRPM1 prom inh 85.3* and MITF TRPM1 HTS -82.9.
`O=C(NCc1ccco1)c1cc(-c2ccccc2)on1` gave esBAF inh 104.6*, C2C12 statin -20.8, EBV LMP1 NFkB 12.2, TRPM1 prom inh -46.9 and MITF TRPM1 HTS 50.7.
O=C(Nc1ccc2c(c1)OCCO2)c1coc2ccccc2c1=O was read as EBV LMP1 NFkB 17.6, TRPM1 prom inh 72.6* and MITF TRPM1 HTS -69.2.
